The source made the active and inactive calls. Rule as the data show it: active = fold change permeability below about 0.7 or above about 1.3; inactive = in between.
Assay: compounds altering in vitro BBB leakiness – cell-based, FITC-avidin fluorescence, HTS, primary screen (AID 1963498); also: test concentration not given here
Conditions: brain endothelial barrier, actives lie on both sides

SMILES	fold change permeability
CCCCC[C@H](CC(=O)NO)C(=O)N[C@H](C(=O)N1CCC[C@H]1CO)C(C)C	1.2 (inactive)
O=C(O)C1=CCCN(CCON=C(c2ccccc2)c2ccccc2)C1	1.1 (inactive)
CCOc1cc(C(=O)Nc2ccc(Cl)c(-c3nc4ccccc4[nH]3)c2)cc(OCC)c1OCC	1.7 (active)
Cc1cc(C)c(S(=O)(=O)N(CCc2cccc(Br)c2)Cc2ccc(-c3cccc(S(C)(=O)=O)c3)cc2)c(C)c1	1.8 (active)
CCOC(=O)C12CC1/C(=N\O)c1ccccc1O2 (centres undefined)	1.2 (inactive)
CC[C@]1(O)C[C@H]2CN(CCc3c([nH]c4ccccc34)[C@@](C(=O)OC)(c3cc4c(cc3OC)N(C=O)[C@H]3[C@@](O)(C(=O)OC)[C@H](OC(C)=O)[C@]5(CC)C=CCN6CC[C@]43[C@@H]65)C2)C1	2.1 (active)
N#Cc1c(N2C[C@@H]3NCCO[C@H]3C2)c(F)cc2c(=O)c(C(=O)O)cn(C3CC3)c12	0.9 (inactive)
COc1ccc2c(c1)c(CC(=O)O)c(C)n2Cc1ccc(Cl)cc1	1 (inactive)
CC(C)C(=O)Nc1n[nH]c2cc(-c3cccc(NS(=O)(=O)C4CC4)c3)ccc12	1.2 (inactive)
CCCCCC(O)CCCC(=O)O (centres undefined)	1 (inactive)
CC(C)(C)NCC(O)COc1cccc2[nH]c(=O)[nH]c12 (centres undefined)	1 (inactive)
CCn1c(=O)[nH]c2cc(Cl)c(Cl)cc21	0.7 (active)
Nc1ncnc2c1ncn2[C@@H]1O[C@H](CO)[C@@H](O)[C@H]1O	1 (inactive)
NC/C=C\C(=O)O	1.2 (inactive)
O=c1c(O)c(-c2ccc(O)cc2O)oc2cc(O)cc(O)c12	0.7 (active)
CN1CCN(CCCN2c3ccccc3Sc3ccc(C(F)(F)F)cc32)CC1	1.2 (inactive)
CC(=O)Oc1cc(C(C)C)c(OCCN(C)C)cc1C	0.8 (inactive)
C#CCN(C)Cc1ccccc1	0.6 (active)
CC(C)(C)c1ccc(C(O)CCCN2CCC(C(O)(c3ccccc3)c3ccccc3)CC2)cc1 (centres undefined)	1.4 (active)
Nc1nc(N)c2nc(-c3ccccc3)c(N)nc2n1	1.4 (active)

SMILES	fold change permeability
C=CC[C@H](N)C(=O)O	1 (inactive)
CCN1CCCC1CNC(=O)c1cc(S(=O)(=O)CC)c(N)cc1OC (centres undefined)	0.7 (active)
Cc1ccccc1N1CCN(CCc2nnc3n2CCCC3)CC1	0.9 (inactive)
C[C@@H](O)[C@H]1C(=O)N2C(C(=O)O)=C(SCCN=CN)C[C@H]12	0.8 (inactive)
NC(N)=NCCC[C@H](NC(=O)[C@@H](N)Cc1ccc(O)cc1)C(=O)O	1.2 (inactive)
N#CC(=C(/N)Sc1ccccc1N)/C(C#N)=C(\N)Sc1ccccc1N	1.6 (active)
O=C(O)c1cccnc1C(=O)O	1.1 (inactive)
CNC(=O)Oc1ccc2c(c1)[C@]1(C)CCN(C)[C@@H]1N2C	0.8 (inactive)
CC(O)C(O)[C@H]1CNc2nc(N)[nH]c(=O)c2N1 (some centres undefined)	1.4 (active)
O=C1CCCC(=O)C1C(=O)c1ccc(C(F)(F)F)cc1[N+](=O)[O-]	0.9 (inactive)
CCC(=O)Nc1cccc(Oc2nc(Nc3ccc(N4CCN(C)CC4)cc3OC)ncc2Cl)c1	1.2 (inactive)
O=c1cc(-c2ccccc2)oc2c(O)c(O)ccc12	1.5 (active)
Cc1cc(NC2CCCCC2)nc(-n2nc(C)cc2C)n1	1.3 (active)
CN1CCN2c3ccccc3Cc3ccccc3C2C1 (centres undefined)	1.1 (inactive)
Oc1cc2c(cc1O)CN(C(=S)NCCc1ccc(Cl)cc1)CCC2	1.8 (active)
Cc1ccc(N(CC2=NCCN2)c2cccc(O)c2)cc1	1.1 (inactive)
CCNC(=O)[C@H]1O[C@@H](n2cnc3c(N)nc(NCCc4ccc(CCC(=O)O)cc4)nc32)C(O)[C@H]1O (some centres undefined)	1.1 (inactive)
C[C@@H](O[C@H]1OCCN(Cc2nn(P(=O)(O)O)c(=O)[nH]2)[C@H]1c1ccc(F)cc1)c1cc(C(F)(F)F)cc(C(F)(F)F)c1	1.4 (active)
O=C(Nc1ccc(Oc2ccc(Cl)cn2)c(Cl)c1)c1ccccn1	1.5 (active)

— PubChem BioAssay
